Test results from PubChem BioAssay AID602257 (NMMLSC, 2012).
Measured potencies and affinities stand elsewhere.

Assay: yeast V-ATPase proton pumping modulator potency, dose response, S. cerevisiae, pHLuorin, powder set 1 (AID 602257)
Conditions: vacuolar pH, pHLuorin fluorescence; series mostly up to 100 µM; response: at the top concentration; call rule not given here

response, inactive:
O=C(c1ccc([N+](=O)[O-])o1)N1CCN(c2nc3ccc(F)cc3s2)CC1 18.2%, O=C(c1nc2ccccc2s1)N1CCN(c2nc3ccc(F)cc3s2)CC1 4.2%, O=C(c1ccno1)N1CCN(c2nc3ccc(F)cc3s2)CC1 5.96%, O=C(c1ccc(Cl)s1)N1CCN(c2nc3ccc(F)cc3s2)CC1 2.1%, CC(C)(C)C(=O)N1CCN(c2nc3ccc(F)cc3s2)CC1 8.07%, CS(=O)(=O)c1cccc2sc(N3CCN(C(=O)c4ccc([N+](=O)[O-])o4)CC3)nc12 4.59%, CS(=O)(=O)c1ccc2nc(N3CCN(C(=O)c4ccc([N+](=O)[O-])o4)CC3)sc2c1 -1.5%, Cc1cc(C(=O)N2CCN(c3nc4ccc(F)cc4s3)CC2)n(C)n1 0.29%, O=C(c1ccc([N+](=O)[O-])o1)N1CCN(c2nccs2)CC1 7.98%, O=C(c1cccs1)N1CCN(c2nc3ccc(F)cc3s2)CC1 9.99%, Cc1cc(C(=O)N2CCN(c3nc4ccc(F)cc4s3)CC2)nn1C 1.54%, COc1ccc2nc(N3CCN(C(=O)c4ccc([N+](=O)[O-])o4)CC3)sc2c1 28.2%, O=C(c1cnccn1)N1CCN(c2nc3ccc(F)cc3s2)CC1 -8.97%, O=C(c1ccc(Br)s1)N1CCN(c2nc3ccc(F)cc3s2)CC1 2.32%, O=C(C1CCCCC1)N1CCN(c2nc3ccc(F)cc3s2)CC1 12.2%, Cc1cc(C(=O)N2CCN(c3nc4ccc(F)cc4s3)CC2)no1 6.3%, O=C(C1CC1)N1CCN(c2nc3ccc(F)cc3s2)CC1 2.04%, Cc1cc(C(=O)N2CCN(c3nc4ccc(F)cc4s3)CC2)on1 2.54%, O=C(c1ccc([N+](=O)[O-])o1)N1CCN(c2ccccn2)CC1 0.79%, O=C(c1ccco1)N1CCN(c2nc3ccc(F)cc3s2)CC1 10.7%
